ChEMBL document CHEMBL3988442, “University of Dundee, Small-Polar-MMV Screening Library” (2021)

Legend:
[1] = molecular target: T1, Aspartate--tRNA(Asp/Asn) ligase (Mycobacterium tuberculosis (strain ATCC 25618 / H37Rv)) (UniProt P9WFW3); assay: Assay for Asp RNA synthetase-1 from Mycobacterium tuberculosis; format: functional; parameters: scale not given: direction of the effect not stated beside the values; conditions: 30 µM; note: in the data most compounds retested in dose-response had high values
T1 sequence (whole entry): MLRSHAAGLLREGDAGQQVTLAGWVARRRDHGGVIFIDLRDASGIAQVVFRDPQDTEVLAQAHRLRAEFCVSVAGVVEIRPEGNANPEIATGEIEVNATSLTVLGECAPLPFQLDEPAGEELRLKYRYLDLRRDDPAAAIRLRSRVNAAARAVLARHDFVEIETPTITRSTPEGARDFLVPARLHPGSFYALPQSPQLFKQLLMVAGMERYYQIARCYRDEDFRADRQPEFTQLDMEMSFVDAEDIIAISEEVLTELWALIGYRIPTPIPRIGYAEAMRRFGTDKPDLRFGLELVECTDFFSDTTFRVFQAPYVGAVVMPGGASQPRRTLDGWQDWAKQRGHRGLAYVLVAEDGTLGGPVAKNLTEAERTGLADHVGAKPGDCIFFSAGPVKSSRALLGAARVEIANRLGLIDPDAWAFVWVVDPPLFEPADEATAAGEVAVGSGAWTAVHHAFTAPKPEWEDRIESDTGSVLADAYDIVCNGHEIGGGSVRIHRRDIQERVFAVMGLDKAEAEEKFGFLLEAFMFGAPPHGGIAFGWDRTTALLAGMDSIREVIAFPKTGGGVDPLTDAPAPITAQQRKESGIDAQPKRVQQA

[2] = molecular target: Shiga toxin 2 (Escherichia coli O157:H7) (UniProt P09385+P09386); assay: E. coli 0.157:H7 Shiga Toxin SOP - stx2 screening assay; format: functional; parameters: scale not given: direction of the effect not stated beside the values; conditions: 30 µM

Row | Compound | Percent Effect [1] [%] | Percent Effect [2] [%]
1 | O=C(c1cccnc1-n1cncn1)N1CCc2ccccc2C1 | -3.76 | -9.55
2 | CCc1nc(C2CCCN2CCc2ccccn2)no1 (configuration not stated) | -4.14 | -69
3 | Cc1cnn(CCNCc2nc(COc3ccc(F)cc3)no2)c1 | -1.72 | 16.3
4 | CC(NC(=O)NCCCN(C)C)c1ccc2c(c1)CCC(=O)N2 (configuration not stated) | -3.92 | 7.67
5 | OCC1CCCN1c1cc(NCc2ccc(Cl)s2)ncn1 (configuration not stated) | 0.451 | -31.6
6 | Cn1cc(CN2C[C@@H]3COC[C@]3(COc3ccc(C#N)cn3)C2)cn1 | 3.33 | -7.69
7 | CCC(=O)NC1CCN(c2cccc(CC)c2)CC1 | 1.79 | 5.5
8 | CC(C)NC(=O)C1CN(C(=O)Nc2ccccc2)CC12CCOCC2 (configuration not stated) | 12.7 | -4.72
9 | O=C(NCCCN1CCCC1)c1n[nH]c(=O)c2ccccc12 | -3.43 | -6.83
10 | CCc1cccc(NS(=O)(=O)c2cc3c(c(C(=O)O)c2)OCCO3)c1 | -2.26 | -33.5
11 | CCCc1n[nH]c(C2CN(CCn3cccn3)CCO2)n1 (configuration not stated) | 3.43 | 6.67
12 | Cc1ccc(-c2nc(CNC3CCc4ncnn4C3)co2)c(C)c1 (configuration not stated) | -9.8 | -22
13 | CC(C)c1nc(C2CCCN2CC(=O)N2CCc3ccccc32)no1 (configuration not stated) | 1.52 | 10.6
14 | COc1ccc(C2CCCN2S(=O)(=O)N(C)CC(C)C)cc1 (configuration not stated) | 1.67 | -7.35
15 | OCC1CCCN1c1cc(NCCNc2ccccn2)ncn1 (configuration not stated) | 8.62 | -85.7
16 | CC(C)NC(=O)CC1COC2(CCN(Cc3cccs3)CC2)C1 (configuration not stated) | -0.0228 | -27.2
17 | COCCc1noc(CN2CCCC2c2c(C)nn(C)c2C)n1 (configuration not stated) | -7.13 | 10.3
18 | Cc1nc(CN2CCCC(N(C)CCc3ccncc3)C2)no1 (configuration not stated) | 0.35 | 22.9
19 | c1coc(-c2noc(CN3CCCC(Cn4cncn4)C3)n2)c1 (configuration not stated) | -6.28 | -10.4
20 | CC(C)c1nnc2n1CCN(C(=O)CN1Cc3ccccc3C1=O)C2 | -0.233 | -25.5
21 | Cc1cnn(CC(C)NCc2csc(-c3ccco3)n2)c1 (configuration not stated) | 2.75 | 1.53
22 | CCS(=O)(=O)N1C[C@H]2C[C@H](C(=O)N(C)C)[C@@H](C1)O2 | 3.87 | -5.91
23 | CN(C)c1ccc(C(=O)NCC2(O)CCOCC2)cc1 | -2.13 | -12.5
24 | Cc1cc(=O)[nH]c(CCNC(=O)C(c2ccc(F)cc2)N(C)C)n1 (configuration not stated) | -1.19 | -71.7
25 | COc1ccccc1S(=O)(=O)N1CCC(Oc2cccnn2)CC1 | -2.24 | -12.5
26 | COCC(=O)N1CC[C@H]2C[C@@H](c3nnc(C4CC4)o3)O[C@@H]2C1 | -1.34 | -18.9

Row | Compound | Percent Effect [1] [%] | Percent Effect [2] [%]
27 | CN1CCN(C(=O)[C@@H]2CCO[C@@H]3CCN(c4ncccn4)C[C@@H]32)CC1 | 5.45 | -16.6
28 | c1csc(CN2CCO[C@H]3[C@H](OCCN4CCCC4)CC[C@@H]32)n1 | 2.94 | -36.8
29 | CN1CCN(c2cc(CCNC(=O)C3CCC3)nc(C3CC3)n2)CC1 | -3.83 | -18.7
30 | CN(CCC#N)C(=O)CCOc1cccc(F)c1 | -3.59 | -25.6
31 | Cc1nn2cccnc2c1C(=O)N1CCCC(Nc2ccccc2)C1 (configuration not stated) | 1.98 | 8.26
32 | O=C(NC1(c2cccc(F)c2)CCOCC1)c1cc[nH]n1 | 3.45 | -26.7
33 | Cc1ccc(C2CCCN2Cc2nc3c(cnn3C)c(=O)[nH]2)cc1C (configuration not stated) | -1.66 | -9.34
34 | COc1ccccc1N1CCC(CNCc2cccc(OC)c2OC)C1 (configuration not stated) | 10.8 | -7.96
35 | Cc1ccc(NC2CCN(C(=O)CCc3ccco3)CC2)nn1 | 0.0874 | 19.2
36 | O=C1COC2(CCN(C(=O)c3ccco3)CC2)CN1Cc1ccccn1 | -2.5 | -3.41
37 | Cc1csc(N2CCN(Cc3cnc(C)s3)CC2C)n1 (configuration not stated) | 3.68 | 13.7
38 | CN(C)C(=O)COC1COC2(CCN(S(C)(=O)=O)CC2)C1 (configuration not stated) | -4.11 | -11.5
39 | O=C1N(CCCc2ccccc2)CCCC1(O)CNCc1ccccc1 (configuration not stated) | 4.53 | -10.3
40 | COc1ccc(-c2noc(CNC(C)Cn3cccn3)n2)c(OC)c1 (configuration not stated) | -1.71 | -8.56
41 | CCOc1nnc(CN(C)CC2CCCN2c2cccnn2)s1 (configuration not stated) | -1.14 | -14.4
42 | CC(=O)N1CC(=O)N(c2cnn(C)c2)CC12CCN(Cc1ccoc1)C2 (configuration not stated) | -2.35 | 0.489
43 | O=C(NCc1ccco1)[C@H]1C[C@H]2OCC[C@H]2N(C(=O)c2ccncc2)C1 | 4.89 | 8.77
44 | O=C(c1ccc(-n2cccn2)nc1)N1CCC(Nc2cccnn2)CC1 | -2.94 | 26.9
45 | CC(C)c1n[nH]c(C(=O)Nc2ccncc2)c1Br | -4.8 | 4.1
46 | Cc1nc(CN2CCC(CNC(=O)Nc3ccccn3)CC2)oc1C | 5.15 | -4.66
47 | O=C(C1CCOCC1)N1CCC2(CC1)CC(Oc1ccccc1)CO2 (configuration not stated) | -1.89 | 25.7
48 | CC(CNC(=O)N1CCN(c2cnccn2)CC1)Cc1cccs1 (configuration not stated) | 0.324 | -14.3
49 | COc1ccc(-c2cnc(CN3CCn4c(C)nnc4C3)o2)cc1 | 0.144 | -27.2
50 | Cc1noc2ncc(C(=O)NCC3CCN(C(C)C)C3)cc12 (configuration not stated) | 1.08 | 17.2
51 | CCc1ccc(CNC(=O)NC(C)CN2CCOCC2)s1 (configuration not stated) | 1.38 | -4.66
